{
  "source": "ChEMBL document CHEMBL1961873",
  "about": "“Compounds: GSK PKIS; Assays: Nanosyn kinase panel” (2012);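 further: mean inhibition of MST1, reported as part of the GSK PKIS dataset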",
  "data": [
    {"target": "T1, Serine/threonine-protein kinase 4 (Homo sapiens) (UniProt Q13043)", "T1 sequence (whole entry)": "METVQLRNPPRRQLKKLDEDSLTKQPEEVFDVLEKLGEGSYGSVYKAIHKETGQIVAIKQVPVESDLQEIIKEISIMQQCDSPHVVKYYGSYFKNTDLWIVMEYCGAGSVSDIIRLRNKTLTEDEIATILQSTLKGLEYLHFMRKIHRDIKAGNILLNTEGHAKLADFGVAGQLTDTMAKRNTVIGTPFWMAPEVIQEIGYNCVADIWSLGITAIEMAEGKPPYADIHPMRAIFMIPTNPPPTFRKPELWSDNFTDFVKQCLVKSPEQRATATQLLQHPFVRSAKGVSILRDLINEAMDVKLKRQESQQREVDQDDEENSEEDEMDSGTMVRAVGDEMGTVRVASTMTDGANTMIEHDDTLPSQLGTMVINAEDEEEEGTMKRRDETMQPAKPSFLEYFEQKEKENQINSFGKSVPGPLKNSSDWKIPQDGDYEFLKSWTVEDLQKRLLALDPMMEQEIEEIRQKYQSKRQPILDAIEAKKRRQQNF", "details": "at 0.1 µM", "units": {"inhibition": "%"}, "values": [
      {"smiles": "CN1CCC(n2cnc(-c3ccc(F)cc3)c2-c2ccnc(N)n2)CC1", "inhibition": 2.73},
      {"smiles": "NC(=O)c1sc(-n2cnc3ccc(C(F)(F)F)cc32)cc1OCc1ccccc1Br", "inhibition": 2.27},
      {"smiles": "CN(C)CCOc1ccc(-c2nc(-c3ccncc3)c(-c3ccc4c(c3)CC/C4=N\\O)[nH]2)cc1", "inhibition": 4.67},
      {"smiles": "CCCN(CCS(C)(=O)=O)Cc1ccc(-c2ccc3ncnc(Nc4ccc(OCc5cccc(F)c5)c(Cl)c4)c3c2)o1", "inhibition": 2.67},
      {"smiles": "CCc1nn2ncccc2c1-c1ccnc(NC2CC2)n1", "inhibition": 1.74},
      {"smiles": "CCNC(=O)O[C@H]1CN[C@H](C#Cc2cc3ncnc(Nc4ccc(OCc5cccc(F)c5)c(Cl)c4)c3s2)C1", "inhibition": 5.6},
      {"smiles": "CNC(=O)c1cccc(C#Cc2cncnc2Nc2ccc(OCc3cccc(F)c3)c(Cl)c2)c1", "inhibition": 4.83},
      {"smiles": "CCN1CCC(CC(=O)Nc2n[nH]c3nnc(-c4cccc(F)c4F)cc23)CC1", "inhibition": 2.83},
      {"smiles": "c1cc(-c2cnn3nc(N4CCOCC4)ccc23)nc(NC2CC2)n1", "inhibition": 7.25},
      {"smiles": "CS(=O)(=O)CCNCc1coc(-c2ccc3ncnc(Nc4ccc(OCc5ccccc5)cc4)c3c2)c1", "inhibition": 2.75},
      {"smiles": "COc1ccc(-c2cc3c(N)ncnc3o2)cc1", "inhibition": -2},
      {"smiles": "N#Cc1c(NC(=O)CN2CCOCC2)sc2c1CCCC2", "inhibition": 5.59},
      {"smiles": "Clc1ccc(-c2nn3ncccc3c2-c2ccnc(Nc3ccccc3)n2)cc1", "inhibition": 0.77},
      {"smiles": "COc1cc(/C=N/Nc2ncnc3[nH]ncc23)ccc1O", "inhibition": 6.37},
      {"smiles": "CC(C)(CO)CNC(=O)c1ccc2c(c1)/C(=N/Nc1ccc(S(N)(=O)=O)cc1)C(=O)N2", "inhibition": 40.7},
      {"smiles": "Cc1ccc(O)cc1Nc1ccnc2cc(-c3ccccn3)ccc12", "inhibition": 7.99},
      {"smiles": "Fc1ccc(-c2nn3ccccc3c2-c2ccncc2)cc1", "inhibition": 0.01},
      {"smiles": "c1ccc(-c2nc3n(c2-c2ccc4c(c2)OCO4)CCC3)nc1", "inhibition": 0.85},
      {"smiles": "N#Cc1c(NC(=O)c2ccc(F)cc2)sc2c1CCCC2", "inhibition": -0.35},
      {"smiles": "COc1cc(N2CCN(C(C)C)CC2)ccc1Nc1nc(Nc2ccc(F)cc2C(N)=O)c2cc[nH]c2n1", "inhibition": 5.27},
      {"smiles": "COc1cc2c(cc1Nc1nc(Nc3ccsc3C(N)=O)c3cc[nH]c3n1)N(C(=O)CN(C)C)CCC2(C)C", "inhibition": 15.6},
      {"smiles": "O=S(=O)(CCNCc1ccc(-c2ccc3ncnc(Nc4ccc(OCc5cccc(F)c5)c(Cl)c4)c3c2)o1)c1ccccc1", "inhibition": 4.83},
      {"smiles": "CCOc1ccc2c(-c3ccnc(Nc4cccc(C(F)(F)F)c4)n3)cnn2n1", "inhibition": 3.72},
      {"smiles": "Cc1ccc2c(-c3ccnc(Nc4ccccc4)n3)c(-c3ccc(F)cc3)nn2n1", "inhibition": 6.19},
      {"smiles": "CNC(=O)c1cc(-c2ccc(F)cc2)cc(-c2ccc(S(=O)(=O)N3CCCC3)cc2)c1N", "inhibition": 0.78},
      {"smiles": "CCn1cc(-c2ccnc3[nH]ccc23)c(-c2cccc(NC(=O)Nc3ccc(OCc4ccccc4)cc3)c2)n1", "inhibition": 1.36},
      {"smiles": "COc1cc(Nc2nccc(Nc3ccc4c(C)n[nH]c4c3)n2)cc(OC)c1OC", "inhibition": 5.05},
      {"smiles": "CCn1c(-c2nonc2N)nc2c(C#CC(C)(C)O)nc(OC[C@H](N)c3ccccc3)cc21", "inhibition": 7.92},
      {"smiles": "c1ccc(COc2ccc(Nc3ncnc4ccc(-c5ccco5)cc34)cc2)cc1", "inhibition": -0.04},
      {"smiles": "Nc1ncc(-c2cccc(S(N)(=O)=O)c2)c2scc(-c3ccc(F)c(Cl)c3)c12", "inhibition": 4.66},
      {"smiles": "CS(=O)(=O)CCNCc1ccc(-c2ccc3ncnc(Nc4ccc(OCc5ccccc5)c(C(F)(F)F)c4)c3c2)o1", "inhibition": 2.67},
      {"smiles": "CCN(CC)S(=O)(=O)c1ccc(OC)c(Nc2ncc(-c3ccccc3)o2)c1", "inhibition": 6.37},
      {"smiles": "NS(=O)(=O)c1ccc(N/N=C2\\C(=O)Nc3ccc4ncccc4c32)cc1", "inhibition": 84.6},
      {"smiles": "COC(=O)Nc1nc2ccc(Oc3ccc(NC(=O)Nc4cccc(Cl)c4)cc3)cc2[nH]1", "inhibition": 2.25}
    ]}
  ]
}
